# Measured values as given in the supplement of paper PMC6953052.
# Values joined by “and” are separate entries in the source; they are usually repeats but may differ in a detail not shown here. Identical values can stand only once. ± gives the standard deviation of the averaged measurements. The full ranking holds about 1,700 compounds; the median of “fraction of GFP-LC3-positive cells (≥5 vesicles/cell)” is about 0.43, and the highest 2% start at about 0.81. The sample holds the highest values, similar compounds and a random draw of the others, so the mix is not that of the screen.
# Tested on: CbCln3 Δex7/8/Δex7/8 GFP-LC3 cerebellar neuronal cells
# Test: fraction of GFP-LC3-positive cells (≥5 vesicles/cell); higher = more autophagosome accumulation
# In short: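 Compound (~50 nL in DMSO) was pin-transferred in duplicate onto wild-type or mutant CbCln3 cerebellar cells stably expressing GFP-LC3, seeded at 2 × 10^3/well in 384-well plates, for 24 h at 33 °C. After fixation in 3.2% PFA, three fields per well were imaged at 10×. The value reported is the duplicate average of the fraction of cells meeting a vesicle-count threshold, with CellProfiler counting GFP-LC3 vesicles per cell and out-of-focus images excluded. Cells met the threshold at 5 or more vesicles.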
row,SMILES,fraction of GFP-LC3-positive cells
1,CC(=O)OC(C)C[N+](C)(C)C.[Cl-] (stereo unspecified) [Methacholine chloride],0.309
2,CCCc1cc(=O)[nH]c(=S)[nH]1 [Propylthiouracil],0.375
3,COc1ccc(C(=O)c2ccccc2)c(O)c1 [Oxybenzone],0.465
4,O=C(O)/C=C/c1ccc(O)c(O)c1 [Caffeic acid],0.359
5,COC(=O)/C=C/c1cc(O)ccc1O,0.924
6,CCC[C@@H]1C[C@@H](C(=O)N[C@@H](C2O[C@H](SC)[C@H](O)[C@@H](O)[C@H]2O)[C@H](C)Cl)N(C)C1.Cl (stereo partly specified) [Clindamycin hydrochloride],0.462
7,O=C1Nc2ccc([N+](=O)[O-])cc2C1=O [5-Nitroisatin],0.469
8,CCCCNc1cc(C(=O)O)cc(S(N)(=O)=O)c1Oc1ccccc1 [bumetanide],0.319
9,CCCCN(CCCC)CCC(O)c1cc2c(Cl)cc(Cl)cc2c2cc(C(F)(F)F)ccc12.Cl (stereo unspecified) [Halofantrine hydrochloride],0.319
10,CCCCC[C@H](O)/C=C/C=C\C=C\C=C\[C@@H](O)[C@@H](O)CCCC(=O)O [Lipoxin A4],0.498
11,"OCC(O)CN1CCN(c2ccccc2)CC1 (racemic) [Dropropizine (R,S)]",0.442
12,Cl.OC(CCN1CCCCC1)(c1ccccc1)C1C[C@@H]2C=C[C@H]1C2 (stereo partly specified) [Biperiden hydrochloride],0.447
13,CC[N+](CC)(CC(=O)Nc1c(C)cccc1C)Cc1ccccc1.O=C([O-])c1ccccc1 [Denatonium benzoate],0.424
14,"Nc1ncnc2c1ncn2[C@@H]1O[C@@H]2COP(=O)(O)OC2C1O (single isomer, unassigned; (-)) [(-)-Adenosine 3',5'-cyclic monophosphate]",0.271
15,COCCOC(=O)C1=C(C)NC(C)=C(C(=O)OC(C)C)C1c1cccc([N+](=O)[O-])c1 (stereo unspecified) [Nimodipine],0.35
16,Cl.N=C(N)NC(=O)c1nc(Cl)c(N)nc1N.O.O [Amiloride hydrochloride dihydrate],0.398
17,CC(=O)O[C@H]1C(=O)[C@@]2(C)[C@H]([C@H](OC(=O)c3ccccc3)[C@]3(O)C[C@H](OC(=O)[C@H](O)[C@@H](NC(=O)c4ccccc4)c4ccccc4)C(C)=C1C3(C)C)[C@]1(OC(C)=O)CO[C@@H]1C[C@@H]2O [Paclitaxel],0.843
18,CC(=O)O[C@H]1C(=O)[C@@]2(C)C([C@H](OC(=O)c3ccccc3)[C@]3(O)C[C@H](OC(=O)[C@H](O)[C@@H](NC(=O)c4ccccc4)c4ccccc4)C(C)=C1C3(C)C)[C@]1(OC(C)=O)CO[C@@H]1C[C@@H]2O (stereo partly specified) [taxol =paclitaxel],0.89
19,COc1c(C=O)c(O)cc2c1C(=O)c1ccccc1C2=O [damnacanthal],0.173
20,"O.Oc1cc(O)c2c(c1)OC(c1ccc(O)c(O)c1)C(O)C2 (racemic) [Catechin-(+,-) hydrate]",0.337
21,CC/C=C\C[C@H](O)/C=C/C=C\C/C=C\C/C=C\CCCC(=O)O,0.434
22,CCCCCCCC/C=C/CCCCCCCCC(=O)O [10(E)-Nonadecenoic acid],0.516
23,CCCCCCCC/C=C/CCCCCCCCC(=O)O [10(Z)-Nonadecenoic acid],0.551
24,NC[C@H]1O[C@H](O[C@H]2[C@H](O)[C@@H](O[C@H]3O[C@H](CO)[C@@H](O)[C@H](N)[C@H]3O)[C@H](N)C[C@@H]2N)[C@H](N)C[C@@H]1O [Tobramycin],0.5

row,SMILES,fraction of GFP-LC3-positive cells
1,COc1cc(N)c(Cl)cc1C(=O)NC1CCN(Cc2ccccc2)CC1.O=C(O)/C=C\C(=O)O [Clebopride maleate],0.506
2,CC(C(O)c1ccc(O)cc1)N1CCC(Cc2ccccc2)CC1.O=C(O)C(O)C(O)C(=O)O (stereo unspecified) [Ifenprodil tartrate],0.481
3,Cl.Fc1ccc([C@@H]2CCNC[C@H]2COc2ccc3c(c2)OCO3)cc1 [Paroxetine Hydrochloride],0.5
4,Nc1ccc(S(=O)(=O)Nc2ccc(Cl)nn2)cc1 [Sulfachloropyridazine],0.368
5,CC1CNc2c(cccc2S(=O)(=O)N[C@@H](CCCNC(=N)N)C(=O)N2CC[C@@H](C)C[C@@H]2C(=O)O)C1 (stereo partly specified) [Argatroban],0.486
6,"CCCCC[C@H](O)/C=C/C=C/C=C/[C@@H](O)C/C=C\CCCC(=O)O [8(S),15(S)-DiHETE all trans]",0.456
7,CCN(CC)CCOC(=O)c1ccc(N)cc1.Cl [Procaine hydrochloride],0.483
8,C[C@]12C=CC(=O)C=C1CC[C@@H]1[C@@H]2[C@@H](O)C[C@@]2(C)[C@H]1CC[C@]2(O)C(=O)CO [Prednisolone],0.183
9,CCCCOc1ccc(C(=O)CCN2CCCCC2)cc1.Cl [Dyclonine hydrochloride],0.322
10,NC(=O)c1cc[n+](CC2=C(C(=O)[O-])N3C(=O)[C@@H](NC(=O)[C@@H](c4ccccc4)S(=O)(=O)[O-])[C@H]3SC2)cc1.[Na+] [Cefsulodin sodium salt],0.367
11,CC1(C)[C@@H](OC(=O)CCC(=O)[O-])CC[C@]2(C)[C@H]3C(=O)C=C4[C@@H]5C[C@@](C)(C(=O)[O-])CC[C@]5(C)CC[C@@]4(C)[C@]3(C)CC[C@@H]12.[Na+].[Na+] [Carbenoxolone disodium salt],0.269
12,COC(=O)Nc1nc2cc(SC(C)C)ccc2[nH]1 [Methiazole],0.836
13,CCCCc1ccc2[nH]c(NC(=O)OC)nc2c1 [Parbendazole],0.927
14,COC(=O)Nc1nc2cc(Sc3ccccc3)ccc2[nH]1 [Fenbendazole],0.648
15,CCCCCCCCCCCCCCCCCCc1ccc(C(=O)/C=C/C(=O)O)cc1,0.48
16,CCCCCCCCCCCCCCCC(=O)NCCc1ccc(O)c(O)c1 [Palmitoyl dopamine],0.456
17,CCCSc1ccc2[nH]c(NC(=O)OC)nc2c1 [Albendazole],0.899
18,NCc1ccccc1CC(=O)N[C@@H]1C(=O)N2C(C(=O)O)=C(CSc3nnnn3CC(=O)O)CS[C@H]12 [Ceforanide],0.519
19,CC1CCc2cc(F)cc3c(=O)c(C(=O)O)cn1c23 (stereo unspecified) [Flumequine],0.273
20,CC1/C=C/C=C/CC/C=C/C=C/C=C/C=C/C(O[C@@H]2O[C@H](C)[C@@H](O)[C@H](N)[C@@H]2O)CC(O)C(C(=O)O)C(O)CC(=O)CC(O)C(O)CCC(O)CC(O)CC(O)CC(=O)OC(C)C(C)C1O (stereo partly specified) [Nystatine],0.294
21,CC(=O)Oc1ccccc1C(=O)Oc1ccccc1C(=O)O [Acetylsalicylsalicylic acid],0.354
22,CC(=O)OCOC(=O)CN(CC(=O)OCOC(C)=O)c1ccccc1OCCOc1ccccc1N(CC(=O)OCOC(C)=O)CC(=O)OCOC(C)=O,0.851
23,COc1cc2nc(N3CCN(C(=O)c4ccco4)CC3)nc(N)c2cc1OC.Cl [Prazosin hydrochloride],0.669
24,COc1cc2nc(N3CCN(C(=O)C4CCCO4)CC3)nc(N)c2cc1OC.Cl (stereo unspecified) [Terazosin hydrochloride],0.396

row,SMILES,fraction of GFP-LC3-positive cells
1,COc1cc2nc(N3CCN(C(=O)c4ccco4)CC3)nc(N)c2cc1OC [prazocin],0.931
2,CCCCC/C=C\C/C=C\C=C\[C@@H](O)C/C=C\CCCC(=O)O,0.479
3,CCCOc1ccccc1-c1nc2[nH]nnc2c(=O)[nH]1 [zaprinast],0.222
4,Nc1nc2c(ncn2COCCO)c(=O)[nH]1 [Acyclovir],0.421
5,Nc1nc2[nH]nnc2c(=O)[nH]1 [Azaguanine-8],0.845
6,CN(C)CCOC(c1ccccc1)c1ccccc1.Cl [Diphenhydramine hydrochloride],0.531
7,CCCCC[C@H](O)/C=C/C=C\C/C=C\CCCCC(=O)O,0.403
8,CCCCC(CC)CNC(=N)NC(=N)NCCCCCCNC(=N)NC(=N)NCC(CC)CCCC.Cl.Cl (stereo unspecified) [Alexidine dihydrochloride],0.537
9,CCCNC(C)C(=O)Nc1ccccc1C.Cl (stereo unspecified) [Prilocaine hydrochloride],0.359
10,C=CCOc1ccccc1OCC(O)CNC(C)C.Cl (stereo unspecified) [Oxprenolol hydrochloride],0.366
11,Cl.OCCN1CCN(CC/C=C2/c3ccccc3Sc3ccc(Cl)cc32)CC1 [Zuclopenthixol hydrochloride],0.542
12,O=c1cc(-c2ccc(O)cc2)oc2cc(O)cc(O)c12 [Apigenin],0.432
13,CCCCCC(=O)/C=C/[C@H]1[C@H](O)CC(=O)[C@@H]1C/C=C\CCCC(=O)O [15-Keto-prostaglandin E2],0.471
14,NS(=O)(=O)c1cc2c(cc1Cl)N=C(CSCc1ccccc1)NS2(=O)=O [Benzthiazide],0.293
15,CS(=O)(=O)Nc1ccc([N+](=O)[O-])cc1Oc1ccccc1 [Nimesulide],0.391
16,CC(C)NC[C@H](O)c1ccc(O)c(O)c1.Cl [(-)-Isoproterenol hydrochloride],0.349
17,CN(C(=O)C(Cl)Cl)c1ccc(OC(=O)c2ccco2)cc1 [Diloxanide furoate],0.372
18,Cl.c1ccc2c(c1)CCCC2C1=NCCN1 (stereo unspecified) [Tetrahydrozoline hydrochloride],0.357
19,CC(C)C[C@H](NC(=O)[C@H]1CCCN1C(=O)OCc1ccccc1)C(=O)NCC(=O)NO,0.442
20,CN(C)CCCn1cc(C2=C(c3c[nH]c4ccccc34)C(=O)NC2=O)c2ccccc21,0.583 and 0.599
21,Cn1cc(C2=C(c3cn(CCCSC(=N)N)c4ccccc34)C(=O)NC2=O)c2ccccc21,0.854 ± 0.15
22,CN(C)CCC=C1c2ccccc2C=Cc2ccccc21.Cl [Cyclobenzaprine hydrochloride],0.513
23,CC[C@]1(O)C[C@@H]2CN(CCc3c([nH]c4ccccc34)[C@@](C(=O)OC)(c3cc4c(cc3OC)N(C)[C@H]3[C@@](O)(C(=O)OC)[C@H](OC(C)=O)[C@]5(CC)C=CCN6CC[C@]43[C@@H]65)C2)C1.O=S(=O)(O)O [vinblastine],0.848
